One assay concerns Molm13. Nature of the assay: cell viability relative to DMSO control (bortezomib = 0%); higher = less growth inhibition. Particulars: 10 nM; 72 h. The method, boiled down:
(§1)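 In duplicate runs, a library of 679 approved and investigational compounds in 384-well plates received acute myeloid leukemia cells at 1000 cells per well in 50 µL, with each compound at a single 10 nM dose for 72 h. CellTiter-Glo luminescence, read on an EnVision reader, served as the viability measure. Each plate was normalized by linear regression between DMSO-treated cells (100%) and positive-control-treated cells (0%).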

For the next assay, the system named is Mv4-11. Described as above. To be noted: 10 nM; 72 h. A digest of the protocol:
as §1

Usually cell viability stands for a read-out of living cells in per cent, often relative to untreated cells.

± gives the standard deviation of the averaged measurements.

Turning to `Cc1ccccc1-n1c(Cn2cnc3c(N)ncnc32)nc2cccc(C)c2c1=O`, the cell viability in the assay with Molm13 was determined as 108 ± 13%; with Mv4-11, 111 ± 5.5%.

On to `Cc1ccccc1-n1c(Cn2ncc3c(N)ncnc32)nc2cccc(C)c2c1=O`, for which the cell viability with Molm13 was 117 ± 1.4%; in the assay with Mv4-11, 117 ± 14%.

As to `O=C(O)c1nn(Cc2ccc(Cl)cc2Cl)c2ccccc12` [Lonidamine], the cell viability with Molm13 is 123 ± 1.8%; in the assay on Mv4-11, 120 ± 4.8%.

Turning to `CC(=O)OC(C)(C)/C=C/C(=O)[C@](C)(O)[C@H]1[C@H](O)C[C@@]2(C)[C@@H]3CC=C4[C@H](C[C@H](O)C(=O)C4(C)C)[C@]3(C)C(=O)C[C@]12C` [Cucurbitacin B], the cell viability with Molm13 stood at 61.7 ± 0.99%; in the assay on Mv4-11, 82.9 ± 4.3%.

In the case of `CC(C)(C)c1cc(C=C(C#N)C#N)cc(C(C)(C)C)c1O` [Tyrphostin 9], the cell viability in the assay on Molm13 was 96.2 ± 18%; in the assay with Mv4-11, 99.7 ± 4.1%.

On to `CC(=O)N[C@H]1[C@@H](O[C@@H]2O[C@H](CC(O)[C@H]3O[C@@H](n4ccc(=O)[nH]c4=O)[C@H](O)[C@@H]3O)[C@H](O)[C@H](O)[C@H]2NC(=O)/C=C/CC(C)C)O[C@H](CO)[C@@H](N)[C@@H]1O` (stereo partly drawn) [Tunicamycin], for which the cell viability turned out to be 105 ± 14% with Molm13 and 103 ± 3.8% with Mv4-11.

Take `CC(C)=CCC[C@](C)(O)[C@H]1CC[C@]2(C)[C@@H]1[C@H](O)C[C@@H]1[C@@]3(C)CC[C@H](O[C@@H]4O[C@H](CO)[C@@H](O)[C@H](O)[C@H]4O)C(C)(C)[C@@H]3CC[C@]12C` [Ginsenoside Rh2]: the cell viability with Molm13 is 116 ± 2.1%; in the assay on Mv4-11, 111 ± 2.3%.

Take `COC(=O)C1(OC)CC2OC1(C)n1c3ccccc3c3c4c(c5c6ccccc6n2c5c31)C(=O)N(C)C4` (stereo not drawn): the cell viability was 115 ± 6.2% in the assay on Molm13 and 109 ± 2% in the assay with Mv4-11.

`O=c1[nH]c2ccccc2n1C1CCN(Cc2ccc(-c3[nH]c4cc5ncnc5cc4nc3-c3ccccc3)cc2)CC1` [AKT inhibitor VIII]: the figures for the cell viability in the assay with Molm13 and with Mv4-11 were 103 ± 12% and 103 ± 5.7%, respectively.

Values taken from the supplement of paper PMC8699584.
